Reference: PubChem BioAssay (Tox21)
Results filed as inconclusive are left out. A call without a number means that no potency is given here. Activity calls are given as the source filed them. Unless noted, calls come from the whole dose curve; as a rule, active = well fitted curve in the direction sought with a large enough effect in the repeat runs; inconclusive = weak or mixed curves; inactive = no such curve, though single readings can be large; an effect the other way counts as inactive or inconclusive.

Assays:
[1] = qHTS assay to identify small molecule antagonists of the estrogen receptor alpha (ER-alpha) signaling pathway using the BG1 cell line in the presence of 0.1 nM 17-beta-estradiol - cell viability counter screen (AID 1259241); note: nearly all actives have a fitted effect of over 40% in size
Method in brief: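 Cells were plated and left 24 hr, compounds in DMSO were pinned in, 17beta-estradiol was added to 0.1 nM final, and after 22 hr CellTiter-Fluor reagent was added for 30 min before fluorescence was read.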

[2] = qHTS assay to identify small molecule antagonists of the androgen receptor (AR) signaling pathway using the MDA cell line in the presence of 0.5 nM R1881 - cell viability counter screen (AID 1259242); note: nearly all actives have a fitted effect of over 45% in size
Method in brief: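 R1881 at 0.5 nM final stimulated MDA-kb2 cells during 16 hr compound treatment at 37C. Cytotoxicity read: CellTiter-Fluor fluorescence after 30 min.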

[3] = molecular target: Estrogen receptor (Homo sapiens) (UniProt P03372); test: qHTS assay to identify small molecule antagonists of the estrogen receptor alpha (ER-alpha) signaling pathway using the BG1 cell line in the presence of 0.1 nM 17-beta-estradiol (AID 1259244); note: nearly all actives have a fitted effect of over 50% in size
Chain of Estrogen receptor (Homo sapiens) (P03372 whole entry, looked up): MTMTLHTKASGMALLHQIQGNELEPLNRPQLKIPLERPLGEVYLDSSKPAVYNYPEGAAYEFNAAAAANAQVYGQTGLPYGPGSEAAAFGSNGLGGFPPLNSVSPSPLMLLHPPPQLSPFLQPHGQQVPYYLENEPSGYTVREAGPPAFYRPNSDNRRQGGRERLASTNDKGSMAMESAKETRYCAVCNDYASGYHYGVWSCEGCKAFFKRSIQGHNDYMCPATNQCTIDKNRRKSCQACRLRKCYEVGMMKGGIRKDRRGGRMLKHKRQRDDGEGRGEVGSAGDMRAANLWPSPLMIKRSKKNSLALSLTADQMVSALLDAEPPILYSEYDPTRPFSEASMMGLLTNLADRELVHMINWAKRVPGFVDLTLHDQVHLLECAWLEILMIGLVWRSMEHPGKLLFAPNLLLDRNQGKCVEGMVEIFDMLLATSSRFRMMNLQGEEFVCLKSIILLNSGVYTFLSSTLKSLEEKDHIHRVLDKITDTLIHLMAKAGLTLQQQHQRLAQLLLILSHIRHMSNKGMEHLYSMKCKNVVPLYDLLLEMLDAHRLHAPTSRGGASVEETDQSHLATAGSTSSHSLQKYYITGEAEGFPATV
Method in brief: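 VM7Luc4E2; 4xERE-luciferase; 0.1 nM E2 final; 22 h co-incubation, 37C; ONE-Glo luminescence after 30 min at room temperature.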

[4] = qHTS assay to identify small molecule HDAC inhibitors (AID 1259364);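 note: wild-type HCT-116 cells with endogenous class I/II HDAC activity; top concentration of the series differs between compounds; nearly all actives have a fitted effect of over 45% in size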
Method in brief: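 Relative class I and II HDAC activity is taken from the luminogenic signal in HCT-116 cells, with compound exposure 2 hr and reagent development 30 min at room temperature.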

[5] = qHTS assay to identify small molecule HDAC inhibitors - cell viability counter screen (AID 1259365); note: series mostly up to about 92 µM; nearly all actives have a fitted effect of over 50% in size
Method in brief: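 Counter screen in wild-type HCT-116 cells: compounds dissolved in DMSO are pin-transferred onto overnight-plated cells and left 2hr at 37C. ATP-based CellTiter-Glo luminescence then measures viable cells.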

[6] = qHTS assay to identify small molecule agonists of the sonic hedgehog signaling (Shh) pathway - cell viability counter screen (AID 1259366); note: nearly all actives have a fitted effect of over 50% in size
Method in brief: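 Cells are plated at 2,000 per well and left 4hr at 37C, 5% CO2 before compound addition. After 23hr of treatment, CellTiter-Fluor reagent is added for 1hr at 37C and fluorescence is measured.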

[7] = qHTS assay to identify small molecule antagonists of the sonic hedgehog signaling (Shh) pathway - cell viability counter screen (AID 1259367); note: nearly all actives have a fitted effect of over 55% in size
Method in brief: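 Using CellTiter-Fluor, viability of Gli1-Luc reporter 3T3 cells is read by fluorescence in the wells used for the Shh luciferase assay. Treatment lasts 23 hr with conditioned medium, then reagent 1 hr at 37C.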

[8] = qHTS assay to identify small molecule antagonists of the sonic hedgehog signaling (Shh) pathway (AID 1259369; calls by dose curve; note: nearly all actives have a fitted effect of over 45% in size)
Method in brief: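 Conditioned medium drives Shh signalling in 3T3Gli1-Luc cells; compounds in DMSO co-applied, 24hr at 37 C, then luciferase luminescence.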

[9] = molecular target: Estrogen receptor beta (Homo sapiens) (UniProt Q92731); test: qHTS assay to identify small molecule agonists of the estrogen receptor beta (ER-beta) signaling pathway (AID 1259377; active = well fitted activation curve with a large enough effect in the signal ratio in the repeat runs, not every such curve was filed as active; the % refers to the signal ratio)
Chain of Estrogen receptor beta (Homo sapiens) (Q92731 whole entry, looked up, the tested form may be a part): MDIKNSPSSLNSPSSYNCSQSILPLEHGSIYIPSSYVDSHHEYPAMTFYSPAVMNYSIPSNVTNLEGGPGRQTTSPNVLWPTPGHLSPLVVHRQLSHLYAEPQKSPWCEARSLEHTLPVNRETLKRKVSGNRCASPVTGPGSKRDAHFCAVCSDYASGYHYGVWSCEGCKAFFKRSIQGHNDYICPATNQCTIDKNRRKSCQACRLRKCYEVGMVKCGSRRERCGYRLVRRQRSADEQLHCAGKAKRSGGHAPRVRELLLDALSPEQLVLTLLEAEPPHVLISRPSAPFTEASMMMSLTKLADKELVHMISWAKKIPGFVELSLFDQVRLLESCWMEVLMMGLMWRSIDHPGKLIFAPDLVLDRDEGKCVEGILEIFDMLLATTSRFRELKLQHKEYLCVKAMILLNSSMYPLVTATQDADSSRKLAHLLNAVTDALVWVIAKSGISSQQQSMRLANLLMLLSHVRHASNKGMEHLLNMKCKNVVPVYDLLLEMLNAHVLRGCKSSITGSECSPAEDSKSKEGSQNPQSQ
Method in brief: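 Agonist mode cell assay in GripTite HEK293T cells expressing an ER-beta fusion that drives beta-lactamase from an Upstream Activator Sequence; 16 hr compound exposure at 37C, then 2 h LiveBLAzer B/G FRET substrate at room temperature, fluorescence read-out.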

[10] = molecular target: Estrogen receptor beta (Homo sapiens) (UniProt Q92731); test: qHTS assay to identify small molecule antagonists of the estrogen receptor beta (ER-beta) signaling pathway (AID 1259378; active = well fitted inhibition curve with a large enough effect in the signal ratio in the repeat runs, not every such curve was filed as active; the % refers to the signal ratio)
Method in brief: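 Antagonist mode: compounds added to beta-lactamase reporter HEK293T ER-beta-UAS cells stimulated with E2 (1nM final), 16 hr at 37C. LiveBLAzer B/G FRET substrate, 2 hours room temperature, fluorescence read-out.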

[11] = qHTS assay to identify small molecule agonists of the androgen receptor (AR) signaling pathway in the presence of an antagonist - cell viability counter screen (AID 1259379);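 note: MDA-kb2 human breast cancer cells carrying an MMTV luciferase reporter; series mostly up to about 92 µM; nearly all actives have a fitted effect of over 25% in size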
Method in brief: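 A CellTiter-Fluor read-out measured viability of MDA-kb2 reporter cells (MMTV promoter with AR and GR response elements). Treatment: nilutamide 3.0uM final with compounds at 15 concentrations, 16 hr, 37C, 0% CO2.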

[12] = qHTS assay to identify small molecule agonists of the estrogen receptor beta (ER-beta) signaling pathway - cell viability counter screen (AID 1259380); note: nearly all actives have a fitted effect of over 30% in size
Method in brief: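 Cells used were ER-beta-UAS-bla HEK293T in medium with 2% charcoal-stripped FBS. They were treated for 16 hr at 37C. Viability came from CellTiter-Glo luminescence.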

[13] = molecular target: Estrogen receptor (Homo sapiens) (UniProt P03372); test: qHTS assay to identify small molecule agonists of the estrogen receptor alpha (ER-alpha) signaling pathway in the presence of an antagonist (AID 1259383; calls by dose curve; note: nearly all actives have a fitted effect of over 15% in size; note: potency is the fitted concentration of half-maximal effect; for activation: top concentration of the series differs between compounds)
Method in brief: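 Using VM7Luc4E2 cells seeded 24hr before treatment, antagonist ICI-182,780 (10.0nM final) was added, followed by compounds at 15 concentrations. Plates incubated 22hr; ONE-Glo luminescence quantified reporter activity.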

[14] = qHTS assay to identify small molecule agonists or antagonists of the thyroid stimulating hormone receptor (TSHR) signaling pathway - wild type cell line counter screen (AID 1259384; calls by dose curve)
Method in brief: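 Counter screen in untransfected Hek293: compounds (15-point titration, triplicate) plus phosphodiesterase inhibitor Ro20-1724 added after 18 h plating; 30 min RT. Intracellular cAMP via competitive d2/cryptate immunoassay, 1 h incubation.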

[15] = molecular target: Thyrotropin receptor (Homo sapiens) (UniProt P16473); test: qHTS assay to identify small molecule antagonists of the thyroid stimulating hormone receptor (TSHR) signaling pathway (AID 1259385; calls by dose curve; note: nearly all actives have a fitted effect of over 20% in size)
Chain of Thyrotropin receptor (Homo sapiens) (P16473 whole entry, looked up): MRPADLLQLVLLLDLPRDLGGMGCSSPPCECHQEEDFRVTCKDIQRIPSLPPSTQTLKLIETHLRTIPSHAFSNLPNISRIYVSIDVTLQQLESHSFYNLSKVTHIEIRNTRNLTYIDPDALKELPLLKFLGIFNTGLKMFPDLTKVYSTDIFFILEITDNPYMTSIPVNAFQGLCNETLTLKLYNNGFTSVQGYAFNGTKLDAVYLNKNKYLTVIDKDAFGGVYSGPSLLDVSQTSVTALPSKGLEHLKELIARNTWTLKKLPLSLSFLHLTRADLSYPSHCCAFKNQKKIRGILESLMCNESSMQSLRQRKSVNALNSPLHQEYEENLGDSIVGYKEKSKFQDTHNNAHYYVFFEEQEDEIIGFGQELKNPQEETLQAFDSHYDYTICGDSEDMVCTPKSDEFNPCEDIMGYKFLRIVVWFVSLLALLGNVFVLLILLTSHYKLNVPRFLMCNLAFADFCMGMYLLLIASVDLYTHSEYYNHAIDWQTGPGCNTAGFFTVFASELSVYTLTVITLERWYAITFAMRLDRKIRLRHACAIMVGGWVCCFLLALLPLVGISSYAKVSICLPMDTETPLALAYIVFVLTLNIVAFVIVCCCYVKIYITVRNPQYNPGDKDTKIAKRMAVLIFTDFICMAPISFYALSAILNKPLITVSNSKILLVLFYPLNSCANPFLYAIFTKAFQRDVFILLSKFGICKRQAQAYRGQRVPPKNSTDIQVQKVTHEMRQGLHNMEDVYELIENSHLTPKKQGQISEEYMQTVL
Method in brief: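 Antagonist mode: compound-treated TSHR-expressing HEK293 cells were stimulated with 1.5 ng/mL TSH (final) in presence of Ro20-1724 for 30 min at RT. HTRF cAMP detection after 1 h; each compound tested at 15 concentrations, triplicate.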

[16] = qHTS assay to identify small molecule agonists of the sonic hedgehog signaling (Shh) pathway (AID 1259368; calls by dose curve;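 note: NIH/3T3-derived 3T3Gli1-Luc cells carrying a stable Gli1-driven firefly luciferase reporter; series mostly up to about 92 µM; nearly all actives have a fitted effect of over 15% in size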)
Method in brief: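 Mouse fibroblast (NIH/3T3) reporter cells with stably integrated Gli1-Luc were treated 24 hr with compound; firefly luciferase luminescence served as the read-out.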

[17] = qHTS assay to identify small molecule antagonists of the estrogen receptor beta (ER-beta) signaling pathway - cell viability counter screen (AID 1259382); note: series mostly up to about 92 µM; nearly all actives have a fitted effect of over 55% in size
Method in brief: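 Agonist-stimulated (1nM E2) ER-beta-UAS-bla HEK293T cells are incubated with library compounds for 16 hr at 37C. Cell viability is then assessed in the reporter-assay wells by adding CellTiter-Glo and reading luminescence after 30 min.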

[18] = qHTS assay to identify small molecule phospholipidosis (PLD) inducers (AID 1259344; active = well fitted curve in the direction sought with a large enough effect; an effect the other way counts as inactive or inconclusive)
Method in brief: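 Fluorescent phospholipid staining (LipidTOX Red) measured by automated microscopy in fixed HepG2 cells after 24 h treatment; nuclei counterstained with Hoechst 33342; amiodarone as reference inducer.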

Compound	outcome [1]	outcome [2]	Potency [3]	Potency [4]	outcome [5]	Potency [6]	Potency [7]	Potency [8]	outcome [9]	Potency [10]	Potency [11]	Potency [12]	Potency [13]	Potency [14]	Potency [15]	outcome [16]	Potency [17]	outcome [18]
O=P(O)(Oc1ccccc1)Oc1ccccc1	inactive	inactive	inactive	inactive	inactive	inactive	inactive	inactive	inactive	inactive	inactive	inactive	inactive	inactive	inactive	–	–	–
CCC(C)n1c(=O)[nH]c(C)c(Br)c1=O (stereo not given)	inactive	inactive	inactive	inactive	inactive	inactive	inactive	–	inactive	inactive	inactive	inactive	–	inactive	–	inactive	inactive	–
OC(Cn1cncn1)(c1ccc(F)cc1)c1ccccc1F (stereo not given)	inactive	inactive	inactive	inactive	inactive	inactive	inactive	–	inactive	inactive	inactive	inactive	inactive	inactive	inactive	inactive	inactive	–
CCC#N	inactive	inactive	–	inactive	inactive	inactive	inactive	inactive	–	inactive	inactive	inactive	–	inactive	inactive	inactive	inactive	–
ClC(Cl)C(Cl)Cl	inactive	inactive	inactive	inactive	inactive	–	inactive	–	inactive	inactive	inactive	inactive	–	–	–	inactive	inactive	–
OC(c1ccc(F)cc1)(c1cncnc1)c1ccccc1Cl (stereo not given)	inactive	inactive	inactive	inactive	inactive	–	inactive	–	inactive	–	inactive	inactive	inactive	inactive	inactive	inactive	inactive	–
OC(c1ccccc1)(c1ccccc1)C1CCNCC1	inactive	inactive	–	inactive	inactive	–	–	–	inactive	inactive	inactive	inactive	–	inactive	inactive	inactive	inactive	inactive
CCCSC(=O)N(CCC)CCC	inactive	inactive	–	inactive	inactive	inactive	inactive	inactive	–	–	inactive	inactive	–	inactive	inactive	inactive	inactive	–
CN1C[C@@H](NS(=O)(=O)N(C)C)C[C@@H]2c3cccc4c3c(cn4C)C[C@H]21	inactive	inactive	–	inactive	inactive	–	inactive	inactive	–	inactive	inactive	–	–	inactive	inactive	inactive	inactive	inactive
C[C@H]1CCC[C@H](O)CCCCCc2cc(O)cc(O)c2C(=O)O1	inactive	inactive	–	inactive	inactive	–	–	–	–	–	–	inactive	0.0616 µM (active)	inactive	inactive	–	inactive	inactive
CCOP(=S)(OCC)Oc1cc(-c2ccccc2)on1	inactive	inactive	inactive	inactive	inactive	–	inactive	inactive	–	inactive	inactive	inactive	inactive	inactive	–	–	inactive	–
CC(C)CC(N(C)C)C1(c2ccc(Cl)cc2)CCC1 (stereo not given)	inactive	inactive	–	inactive	inactive	inactive	inactive	inactive	–	inactive	inactive	–	–	inactive	–	inactive	inactive	inactive
